# Screening data as filed in PubChem.
# A selection: hits, their analogues and other compounds. The true share with any hit is near 11%.
# Luciferase inh – blocks purified firefly luciferase enzyme activity; Potency, µM (titrated, usually from 115 µM), actives largely listed as inhibitors; 76,000 tested, 2.5% active; purified P. pyralis luciferase, luminescence, biochemical; P08659; also: nearly all actives have a fitted effect of over 65% in size
#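 FLuc 10nM, D-luciferin 10uM, ATP 10uM, Mg acetate 10mM, Tris acetate pH 7.5, Tween/BSA; cpd qHTS; enzyme added last; CCD luminescence.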
# 3T3 cytotox – NIH 3T3 cell cytotoxicity; 94,000 tested, 4.3% active; Potency, µM (series often up to 96.7 µM), actives largely listed as inhibitors; NIH 3T3 viability, CellTiter-Glo ATP luminescence, 48-72 h; also: nearly all actives have a fitted effect of over 55% in size
#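 Cells were seeded at 400 per well, treated with pin-transferred compound, and kept 48 or 72 hr at 37 °C before CellTiter-Glo addition and luminescence imaging of cellular ATP.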
# NPR1 antag – antagonists of human natriuretic peptide receptor Npr1 | Potency, µM (series often up to 46.3 µM), usual class: inhibitors | HEK293 hNpr1 GloSensor cGMP, ANP-stimulated luminescence | 76,000 tested, 1.6% active; calls by dose curve; also: nearly all actives have a fitted effect of over 60% in size
#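 Compound pre-incubated 30 min at room temperature on GloSensor-loaded HEK293 cells stably carrying hNpr1 and the pGS-40F cGMP biosensor. Stimulation uses hNppA at 0.1 nM final; luminescence is taken at baseline and 20 min post-agonist.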
# HEK cytotox – HEK 293 cell cytotoxicity; Potency, µM (top dose mostly 115 µM), most hits filed as inhibitors; HEK 293 viability, ATP luminescence (CellTiter-Glo), 48-72 h; 94,000 tested, 6.6% active; also: nearly all actives have a fitted effect of over 60% in size
#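 CellTiter-Glo luminescence (cellular ATP) was read after 48 or 72 hr of compound exposure at 37 degree Celsius. Cells were HEK 293 plated at 250 cells/well.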
# A number is an active result; i = inactive; ? = inconclusive; nt = no result shown. Unless noted, calls follow the shape of the dose curve; as a rule, active = well fitted curve in the direction sought with a large enough effect; inconclusive = small, poorly fitted or top-dose-only effect, or another doubt; inactive = no such curve, though single readings can be large; an effect the other way counts as inactive or inconclusive.
SMILES,Luciferase inh,3T3 cytotox,NPR1 antag,HEK cytotox
CC1Oc2ccc(NC(=O)c3ccc(F)cc3)cc2CN(Cc2ccccc2F)C1=O (centres undefined),i,?,i,45µM
COC[C@@H]1CN(C(=O)CCc2ccccc2)C[C@H]1c1ccccn1,nt,i,nt,i
CC(=O)N1CCCC2(C1)CN(C)c1ccc(C(=O)NCCc3ccccc3)cc12 (centres undefined),i,i,i,?
COc1ccc(CN2Cc3[nH]cnc3C[C@H]2C(=O)NCc2ccc(C#N)cc2)c2ccccc12,i,79.4µM,i,?
CCN1c2cc(C(=O)Nc3cccc(SC)c3)ccc2C(=O)N2CCCCC21 (centres undefined),i,?,i,22µM
Cn1cc(CN2C[C@@H](F)[C@@H](OCc3nc4ccc(C#N)cc4[nH]3)C2)c2ccccc21,i,89µM,?,89µM
CC(C)CCCC1CN(C(=O)c2cn(C3CCC(N)CC3)nn2)CCO1 (centres undefined),i,?,i,?
Cc1ccncc1C(=O)N1CCC(N2C(=O)C3(CCCC3)C2c2scnc2C)CC1 (centres undefined),nt,i,nt,i
C#CCNC(=O)[C@@H]1Cc2cn(Cc3cc(C)on3)c3cccc(c23)[C@H](CC(C)C)N1,i,?,i,?
CC(C)Oc1cccc(-c2ccc(C(=O)N(C)C)cc2)c1,?,?,i,35.5µM
O=C(NC1CCN(c2ccnc3ccnn23)C1)c1ccccc1Cl (centres undefined),nt,i,nt,?
CCCCN1C(=O)NC(c2ccccc2OC)C2=C1COC2=O (centres undefined),i,i,i,i
CCN(CC)C(=O)c1csc(-c2cccc(OC(C)C)c2)n1,i,?,?,39.8µM
COc1ccccc1Nc1ccnc(N2CCCC(C(=O)NC3CCCC3)C2)n1 (centres undefined),nt,35.5µM,nt,?
Cc1cc(C)n(CC(=O)N2CCC(Cc3ccc(CN4CCN(C)CC4)cc3)CC2)n1,nt,i,nt,?
CC(C)CNc1ccc2c(n1)C(C)(C(=O)NC1CCOCC1)CN(Cc1ccccc1)C2 (centres undefined),i,?,i,79µM
CC(=O)Oc1c(-c2ccc(NC(=O)CC(C)C)cc2)c(-c2ccc(F)cc2)nn1-c1ccc(F)cc1,i,?,i,?
CS(=O)(=O)c1ccc(OCC2(CNCc3cccc(C(F)(F)F)c3)C[C@@H](O)[C@@H](O)C2)cc1 (some centres undefined),i,?,i,79µM
Cc1noc(-c2ccc3c(c2)OCO3)c1C(=O)NCCCCc1ccccc1,i,?,i,?
COc1ccc(CN2Cc3[nH]cnc3C[C@H]2c2nc(-c3ccncc3)no2)cc1,i,?,i,?
O=C(C1CCCC1)N1CCC(C(=O)N2CCC(N3Cc4ccccc4C3=O)CC2)CC1,nt,i,nt,i
CCCNC(=O)c1coc(COc2ccc3c(c2)C(c2cccc(C)c2)N(C(=O)C2CC2)CC3)n1 (centres undefined),i,?,?,13µM
COc1ccc(OC)c([S+](=O)([O-])c2nnn3c2nc(N2CCCCC2)c2ccccc23)c1,nt,i,nt,?
O=c1c2c(n(Cc3cccnc3)n1CCc1ccccc1)CN(CC1CC1)CC2,i,39.8µM,i,i
COc1ccccc1-c1[nH]ncc1CN1CCn2nnc(CCC(=O)N3CCCC3)c2C1,i,i,i,i
SMILES,Luciferase inh,3T3 cytotox,NPR1 antag,HEK cytotox
O=C(COc1ccccc1)N1CCC(c2n[nH]c(=O)n2Cc2ccc(F)cc2)CC1,i,28µM,i,?
CN1CC2(CCCN(CC3CC3)C2)c2cc(C(=O)NCCc3ccccc3)ccc21 (centres undefined),i,79.4µM,i,?
COc1ccccc1-c1nnc2ccc(C(=O)NC3CCCCC3)cn12,nt,i,nt,i
COCCNC(=O)c1coc(COc2ccc3c(c2)C(c2ccc(F)cc2)N(C(=O)C(C)C)CC3)n1 (centres undefined),i,i,i,8.9µM
O=C(CC1CCCC1)N1CCCC(c2noc(COc3ccccc3)n2)C1 (centres undefined),i,?,i,?
Cc1cccc(CN2CCCC(O)(CN3CCC(C)CC3)C2=O)c1 (centres undefined),i,i,i,i
O=C1CCN(C(=O)CC2CCCC2)CCCC(c2nc(-c3cccnc3)no2)CCN1 (centres undefined),i,i,i,i
CNC(=O)CCn1ncc2cc(OCc3ccccc3-c3ccc(OC)cc3)ccc21,i,89µM,i,100µM
COc1cc(-c2ccnc3nc(CCc4ccccc4)nn23)cc(OC)c1OC,i,i,i,i
Cc1cn2nc(C(=O)NCc3ccccc3Cl)cc2c(=O)[nH]1,?,i,i,i
O=C(N[C@H]1CCN2C(=O)c3cc(Br)ccc3NC(=O)[C@@H]2C1)c1ccco1,i,89.1µM,i,?
COc1ccc(Cl)cc1-c1ccc2c(c1)C(=O)N1CC[C@H](NC(=O)c3cccs3)C[C@H]1C(=O)N2,i,?,i,31.6µM
CC(C(=O)NCc1ccccc1)N1C(=O)COc2ccc(C(=O)COc3ccc(F)cc3)cc21 (centres undefined),i,i,i,?
CN1CCCC1CCNc1nccc(-c2cnn(-c3ccc(F)cc3)c2)n1 (centres undefined),?,?,i,45µM
O=C(Nc1cccc(-c2ccc(N3CCOCC3)nn2)c1)Nc1cc(Cl)ccc1Cl,1µM,i,i,i
CCOc1cccc(-c2nc(C(=O)NCc3ccccc3)cs2)c1,i,?,?,?
CC(C)Oc1ccc(CN2CCC(CO)(CN3CCCC3)CC2)cc1Cl,i,32µM,i,25µM
COc1ccc(NC(=O)c2ccc3c(c2)N(S(C)(=O)=O)CC3)cc1Cl,1µM,i,?,?
COCCCn1c(=O)c(C(=O)N2CCN([S+](=O)([O-])c3ccc(C)cc3)CC2)nc2cccnc21,nt,i,nt,i
O=C1Nc2ccc(-c3cccc(C(F)(F)F)c3)cc2C(=O)N2CCN(C(=O)c3ccccc3)C[C@H]12,?,?,?,20µM
CNC(=O)c1ccc2c(c1)NC(C)(COc1ccccc1)CO2 (centres undefined),i,?,i,?
COc1ccc(N2CCN(c3cc(C4CC(N)C4)nc(N)n3)CC2(C)C)cc1 (centres undefined),i,22µM,i,22µM
COc1ccc(C(=O)N2CCC(F)(C(=O)NCC3CC3)CC2)cc1F,nt,i,nt,i
COCCCNC(=O)c1ccc2nnc(-c3ccccc3OC)n2c1,nt,i,nt,i
